32 molecules from PubChem BioAssay (NCATS) can be followed below.

Structures are written as SMILES. Records with an inconclusive call do not appear. Activity calls are given as the source filed them. Calls come from the whole dose curve; as a rule, active = well fitted curve in the direction sought with a large enough effect; inconclusive = small, poorly fitted or top-dose-only effect, or another doubt; inactive = no such curve, though single readings can be large; an effect the other way counts as inactive or inconclusive.
Potency is the fitted concentration of half-maximal effect.

One assay is described as follows: qHTS of pediatric cancer cell lines to identify multiple opportunities for drug repurposing: Primary screen for A673 cells (AID 1347092). Note: nearly all actives have a fitted effect of over 45% in size. Conditions: A673 Ewing sarcoma viability, CellTiter-Glo ATP luminescence, 48 h; series mostly up to 46 µM. The procedure, abridged: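 Cell viability of A673 measured by CellTiter-Glo ATP luminescence after 48 hours compound exposure. Dilution series spanned 0.78 nM to 46 µM (MIPE, 11-point) or 0.59 nM to 46 µM (NPC, 8-point); bortezomib 2.3 uM positive control.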
With `CC[C@H](CC#N)OC(=O)N[C@@H](C)c1cccc(NC(=O)Nc2ccc(-c3cnco3)c(OC)c2)c1`, the Potency was 0.743 µM (active).

`CCC(=C(c1ccc(O)cc1)c1ccc(OCCNC)cc1)c1ccccc1`: the Potency was 37.2 µM (active).

Consider `Cc1cc(C(C)Nc2ccccc2)c2nc(N3CCOCC3)cc(=O)n2c1` (configuration not stated), for which the Potency is 0.935 µM (active). With `CC1CCN(c2cc(N3CCN(C)CC3)ccc2NC(=O)c2cc(C#N)c[nH]2)CC1`, the Potency result is “inactive”. `Cc1cccc(Nc2nc(N[C@@H]3CCCC[C@H]3N)ncc2C(N)=O)c1`: the Potency was 18.7 µM (active). On the same count and under the same terms, next, `O=c1[nH]c(=O)n([C@H]2C[C@@H](O)[C@@H](CO)O2)cc1C(F)(F)F`: 3.72 µM (active); `O=C(C=Cc1ccc(O)cc1)c1ccc(O)cc1O`: 18.7 µM (active); `O=C1Nc2ccc(I)cc2C1=Cc1cc(Br)c(O)c(Br)c1`: 14.8 µM (active).

A short description of a further assay: qHTS of pediatric cancer cell lines to identify multiple opportunities for drug repurposing: Primary screen for SK-N-MC cells (AID 1347093). Conditions: SK-N-MC viability, CellTiter-Glo luminescence, 48 h; series mostly up to 46 µM. The procedure, abridged: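 Metabolically active cells were quantified by ATP-dependent luminescence (CellTiter-Glo, 15 min at room temperature) following 48 h treatment. Cells had been plated at 500-1,000 per well and settled for 5 h beforehand.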
On the technique in general: Quantitative high-throughput screening tests each substance at several concentrations.
Take `NC(=O)c1nnn(Cc2cc(Cl)c(C(=O)c3ccc(Cl)cc3)c(Cl)c2)c1N`: the Potency is 23.5 µM (active). For `CC(=O)NCCC(=O)N[C@@H](CCC(N)=O)C(=O)N[C@@H](CO)C(=O)N[C@@H](CCC(N)=O)C(=O)N[C@@H](CCC(N)=O)C(=O)N[C@H](C(=O)N[C@@H](Cc1ccccc1)C(=O)N[C@]1(C)CCCCCCC=CCCC[C@@](C)(C(=O)N[C@@H](CCC(N)=O)C(=O)N[C@@H](CC(N)=O)C(N)=O)NC(=O)[C@H](CC(C)C)NC(=O)[C@H](CC(C)C)NC(=O)[C@@H](CCCNC(=N)N)NC(=O)[C@H](Cc2c[nH]c3ccccc23)NC(=O)[C@H](CC(C)C)NC(=O)[C@H](CC(N)=O)NC1=O)[C@H](C)O`, the Potency entry was “inactive”. `CCOC(=O)[C@H](CCc1ccccc1)N[C@@H](C)C(=O)N1CCCC1C(=O)O` (some centres not stated): the Potency was 8.33 µM (active). On the same count and under the same terms, next, `O=C(O)CCC=CCC[C@@H]1[C@H](N2CCCCC2)[C@@H](O)C[C@@H]1OCc1ccc(-c2ccccc2)cc1`: 26.4 µM (active); `CC(C)(CO)[C@@H](O)C(=O)NCCC(=O)O`: “inactive”; `Cc1cc(C(C)Nc2ccccc2)c2nc(N3CCOCC3)cc(=O)n2c1` (configuration not stated): 0.132 µM (active). Take `OC[C@H]1O[C@@H](OCCc2ccc(O)cc2)[C@H](O)[C@@H](O)[C@H]1O`: the Potency was 26.4 µM (active). Still for that read-out and setting: as for `CCCCc1ccc(NS(=O)(=O)c2ccc(C)c(C(=O)N3CCN(c4cccc(C)c4C)CC3)c2)cc1`, the figure is 23.5 µM (active); as for `COc1cc2c(cc1OC)[C@@H]1Cc3ccc(OC)c(OC)c3CN1CC2`, “inactive”.

As for `O=S(=O)(O)c1ccc2cc(N=Nc3cc(S(=O)(=O)O)c4cccnc4c3O)ccc2c1`, the Potency was 18.7 µM (active). In the case of `CNC(=O)c1cc(COc2nnc(Nc3ccc(Cl)cc3)c3ccoc23)ccn1`, the Potency was 23.5 µM (active). Still for that read-out and setting: next, `CC1CCN(c2cc(N3CCN(C)CC3)ccc2NC(=O)c2cc(C#N)c[nH]2)CC1`: “inactive”; `Cc1cccc(Nc2nc(N[C@@H]3CCCC[C@H]3N)ncc2C(N)=O)c1`: 6.62 µM (active); `C[C@@]1(C(=O)Nc2ccc(F)nc2)CCCN1c1nc(Nc2cc(C3CC3)[nH]n2)c2cccn2n1`: 0.001 µM (active).

On to `O=c1[nH]c(=O)n([C@H]2C[C@@H](O)[C@@H](CO)O2)cc1C(F)(F)F`, for which the Potency was 3.72 µM (active). Same read-out and setting: next, `COc1cc(Cl)cn2c(-c3cccc(NC4CNC4)n3)cnc12`: 2.96 µM (active); `Cc1cc(-c2ncc(CC(=O)Nc3ccc(-c4cnccn4)cn3)cc2C)ccn1`: 16.6 µM (active). Still for that read-out and setting: as for `O=C(Nc1ccc(OC(F)(F)F)cc1)c1sccc1NCc1ccnc2ccccc12`, the figure is 26.4 µM (active); as for `O=C1Nc2ccc(I)cc2C1=Cc1cc(Br)c(O)c(Br)c1`, 8.33 µM (active).

For the molecule `C[C@@H]1C[C@H]2[C@@H]3CCC4=CC(=O)C=C[C@]4(C)[C@@]3(F)[C@@H](O)C[C@]2(C)[C@@]1(O)C(=O)CO`, the Potency is 0.001 µM (active). Still for that read-out and setting: next, `CSc1cccc(Nc2ncc3cc(-c4c(Cl)cccc4Cl)c(=O)n(C)c3n2)c1`: 0.0935 µM (active).

The nature of a further assay: qHTS of pediatric cancer cell lines to identify multiple opportunities for drug repurposing: Primary screen for BT-37 cells (AID 1347094). Conditions: BT-37 viability, CellTiter-Glo luminescence, 48 h; series mostly up to 57.3 µM. The procedure, abridged: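 Primary screen of approved and investigational compounds on cells in growth media at 37 degrees C, 5% CO2. MIPE set at 11-point and NPC set at 8-point dilutions; viability scored by ATP-based luminescence at 48 hours.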
For the molecule `CC[C@H](CC#N)OC(=O)N[C@@H](C)c1cccc(NC(=O)Nc2ccc(-c3cnco3)c(OC)c2)c1`, the Potency is 0.485 µM (active). The same measure, in the same setting: next, `C[C@@H](O[C@H]1OCCN(Cc2n[nH]c(=O)[nH]2)[C@@H]1c1ccc(F)cc1)c1cc(C(F)(F)F)cc(C(F)(F)F)c1`: 27.3 µM (active); `CCOC(=O)[C@H](CCc1ccccc1)N[C@@H](C)C(=O)N1CCCC1C(=O)O` (some centres not stated): “inactive”; `O=C(O)CCC=CCC[C@@H]1[C@H](N2CCCCC2)[C@@H](O)C[C@@H]1OCc1ccc(-c2ccccc2)cc1`: “inactive”. On the same count and under the same terms, as for `CC(C)(CO)[C@@H](O)C(=O)NCCC(=O)O`, the entry is “inactive”. The same measure, in the same setting: as for `C#C[C@]1(O)CC[C@H]2[C@H]3CCc4cc(OC)ccc4[C@H]3CC[C@@]21C`, the entry is “inactive”; as for `CC(C)(OCc1nn(Cc2ccccc2)c2ccccc12)C(=O)O`, “inactive”. Turning to `C#CCN(C)CC1=Cc2ccccc2Oc2ccccc21`, the Potency entry was “inactive”.

On to `OC[C@H]1O[C@@H](OCCc2ccc(O)cc2)[C@H](O)[C@@H](O)[C@H]1O`, for which the Potency entry was “inactive”. For the molecule `CC1CCN(c2cc(N3CCN(C)CC3)ccc2NC(=O)c2cc(C#N)c[nH]2)CC1`, the Potency result is “inactive”. Regarding `Cc1ccc(NC(=O)Nc2cc(C(F)(F)F)ccc2F)cc1Nc1ccc2c(c1)NC(=O)C2=Cc1ccc[nH]1`, the Potency is 24.3 µM (active). On the same count and under the same terms, as for `CC[C@H](C=C[C@@H](C)[C@H]1CC[C@H]2[C@@H]3CC=C4C[C@@H](O)CC[C@]4(C)[C@@H]3CC[C@]12C)C(C)C`, the entry is “inactive”. On the same count and under the same terms, as for `Cc1cccc(Nc2nc(N[C@@H]3CCCC[C@H]3N)ncc2C(N)=O)c1`, the figure is 27.3 µM (active). The same measure, in the same setting: as for `O=c1[nH]c(=O)n([C@H]2C[C@@H](O)[C@@H](CO)O2)cc1C(F)(F)F`, the figure is 3.06 µM (active); as for `C[C@]12CC[C@@H]3c4ccc(O)cc4CC[C@H]3[C@H]1[C@@H](O)[C@@H](O)[C@H]2O`, “inactive”; as for `O=C1Nc2ccc(I)cc2C1=Cc1cc(Br)c(O)c(Br)c1`, “inactive”. For the molecule `C[C@@H]1C[C@H]2[C@@H]3CCC4=CC(=O)C=C[C@]4(C)[C@@]3(F)[C@@H](O)C[C@]2(C)[C@@]1(O)C(=O)CO`, the Potency entry is “inactive”. Still for that read-out and setting: next, `COc1c(C)c2c(c(O)c1CC=C(C)CCC(=O)OCCN1CCOCC1)C(=O)OC2`: 1.53 µM (active).
